The panel holds about 79,000 compounds, 15% with a hit somewhere; the sample as a whole holds those more often. The source made the active and inactive calls. Rule as the data show it: active = growth inhibition above about 70%; inactive = the rest.
Assays:
[1] = NCI Yeast Anticancer Drug Screen. Data for the rad52 strain (AID 147);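 also: 0% = growth of vehicle-treated control cultures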; details: S. cerevisiae rad52 mutant growth inhibition, active compounds read high
How it was run: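 Read-out: growth inhibition versus vehicle-treated controls. Cells were a DNA repair-deficient yeast strain treated with compounds.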

[2] = NCI Yeast Anticancer Drug Screen. Data for the wt1 strain (AID 149);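 also: 0% = growth of vehicle-treated wt1 cultures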; details: S. cerevisiae wt1 strain (SPY 50644) growth inhibition, active compounds read high
How it was run: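 wt1 yeast, compound-treated; % growth inhibition vs vehicle control.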

[3] = NCI Yeast Anticancer Drug Screen. Data for the rad50EPP+ strain (AID 151);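 also: 0% = growth of vehicle-treated control cultures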; details: S. cerevisiae rad50 mutant strain, active compounds read high
How it was run: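 Growth inhibition read against vehicle controls in rad50EPP+ yeast, a strain altered in DNA damage repair, after compound exposure.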

[4] = NCI Yeast Anticancer Drug Screen. Data for the rad50 strain (AID 155);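 also: 0% = growth of vehicle-only cultures of the same strain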; details: S. cerevisiae rad50 strain growth inhibition, active compounds read high
How it was run: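 Genetically altered yeast (DNA repair pathway); compound treatment; growth inhibition vs vehicle ctrl.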

[5] = NCI Yeast Anticancer Drug Screen. Data for the mec2-1 strain (AID 157); details: S. cerevisiae mec2-1 strain, active compounds read high
How it was run: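 Yeast mec2-1 mutant treated with compound. Readout: growth inhibition vs vehicle controls.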

[6] = NCI Yeast Anticancer Drug Screen. Data for the sgs1 mgt1 strain (AID 161);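 also: 0% = growth of cultures given vehicle only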; details: S. cerevisiae sgs1 mgt1 strain, active compounds read high
How it was run: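 Test agents were incubated with a DNA-repair-mutant yeast strain. Growth was then read and compared against vehicle-treated controls.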

[7] = NCI Yeast Anticancer Drug Screen. Data for the CLN2oe strain (AID 163);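 also: 0% = growth of vehicle-only control cultures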; details: S. cerevisiae CLN2oe strain, active compounds read high
How it was run: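 Read-out: yeast growth inhibition, expressed relative to vehicle-only controls. The strain bears an engineered cell-cycle alteration.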

[8] = NCI Yeast Anticancer Drug Screen. Data for the cln2 rad14 strain (AID 165);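 also: 0% = growth equal to vehicle treated cultures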; details: S. cerevisiae cln2 rad14 strain, active compounds read high
How it was run: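 cln2 rad14 yeast strain; compound exposure; growth inhibition read vs vehicle controls.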

[9] = NCI Yeast Anticancer Drug Screen. Data for the bub3 strain (AID 167); details: S. cerevisiae bub3 mutant strain, active compounds read high
How it was run: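 Yeast carrying a defined mutation is treated with each compound, and growth is compared with that of vehicle-exposed cells to give inhibition.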

[10] = NCI Yeast Anticancer Drug Screen. Data for the wt2 strain (AID 169);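 also: 0% = growth of vehicle-treated yeast cultures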; details: S. cerevisiae wt2 strain growth inhibition, active compounds read high
How it was run: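 Read-out: growth inhibition versus vehicle-treated control cultures after compound exposure of the yeast strain.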

[11] = NCI Yeast Anticancer Drug Screen. Data for the mlh1 strain (AID 171);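 also: 0% = growth of vehicle-treated control cultures of the same strain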; details: S. cerevisiae mlh1 strain growth inhibition, active compounds read high
How it was run: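 Read-out: growth inhibition versus vehicle controls. Strain: engineered yeast with a defined DNA repair or cell cycle defect, compound-treated.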

[12] = NCI Yeast Anticancer Drug Screen. Data for the mlh1 rad18 strain (AID 175); details: S. cerevisiae mlh1 rad18 strain growth inhibition, active compounds read high
How it was run: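 Yeast w/ defined DNA-repair lesions; compound exposure; growth vs vehicle controls → % inhibition.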

[13] = NCI Yeast Anticancer Drug Screen. Data for the rad18 strain (AID 177); details: S. cerevisiae rad18 mutant growth inhibition, active compounds read high
How it was run: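 Readout: growth inhibition vs vehicle controls. Cells: genetically altered yeast strain, DNA repair defect.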

[14] = NCI Yeast Anticancer Drug Screen. Data for the rad14 strain (AID 159);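 also: 0% = growth of vehicle-treated control cultures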; details: S. cerevisiae rad14 strain growth inhibition, active compounds read high
How it was run: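 Test compounds were applied to a repair-deficient yeast strain. Its growth was then compared with that of cultures given vehicle alone, and inhibition was expressed relative to those controls.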

[15] = NCI Yeast Anticancer Drug Screen. Data for the sgs1 strain (AID 173);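 also: 0% = growth of vehicle-only control cultures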; details: S. cerevisiae sgs1 mutant, active compounds read high
How it was run: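 Read-out: yeast growth inhibition relative to vehicle controls, following compound exposure of a strain with a defined DNA repair/cell cycle alteration.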

[16] = at 5.0 µM (retest, dose inferred, filed as 0.5)
[17] = at 50.0 µM (retest, dose inferred, filed as 5.0)

Measured: growth inhibition

C/C=C/[P+](c1ccccc1)(c1ccccc1)c1ccccc1
active: [1]; at 11.0 µM 70% | [1]; at 33.0 µM 83% | [1]; at 100.0 µM 92% | [2]; at 100.0 µM 86% | [4]; at 11.0 µM 72% | [4]; at 33.0 µM 86% | [4]; [17] 78% | [4]; at 50.0 µM 81.2% | [4]; at 100.0 µM 95% | [5]; at 50.0 µM 83.3% | [5]; at 100.0 µM 91% | [6]; [17] 73% | [6]; at 50.0 µM 78.3% | [7]; at 100.0 µM 78% | [9]; [17] 86% | [9]; at 50.0 µM 78.6% | [9]; at 100.0 µM 90% | [10]; at 100.0 µM 87% | [11]; at 100.0 µM 92% | [12]; at 50.0 µM 87.8% | [13]; at 33.0 µM 90% | [13]; at 100.0 µM 94%
inactive: [1]; at 1.2 µM 49% | [1]; at 3.7 µM 62% | [2]; at 1.2 µM 31% | [2]; at 3.7 µM 42% | [2]; at 11.0 µM 54% | [2]; at 33.0 µM 61% | [3]; at 1.2 µM 13% | [3]; at 3.7 µM 2% | [3]; at 11.0 µM -4% | [3]; at 33.0 µM 0% | [3]; at 100.0 µM 16% | [4]; at 1.2 µM 50% | [4]; at 3.7 µM 67% | [4]; [16] 48% | [5]; at 1.2 µM 21% | [5]; at 3.7 µM 44% | [5]; [16] 33% | [5]; at 11.0 µM 54% | [5]; at 33.0 µM 64% | [5]; [17] 63% | [6]; [16] 20% | [7]; at 1.2 µM 16% | [7]; at 3.7 µM 13% | [7]; at 11.0 µM 29% | [7]; at 33.0 µM 30% | [8]; [16] 9% | [8]; [17] 16% | [8]; at 50.0 µM 52.6% | [9]; at 1.2 µM 15% | [9]; at 3.7 µM 29% | [9]; [16] 25% | [9]; at 11.0 µM 49% | [9]; at 33.0 µM 67% | [10]; at 1.2 µM -1% | [10]; at 3.7 µM 12% | [10]; at 11.0 µM 18% | [10]; at 33.0 µM 47% | [11]; at 1.2 µM 30% | [11]; at 3.7 µM 43% | [11]; at 11.0 µM 63% | [11]; at 33.0 µM 68% | [12]; [16] 33% | [12]; [17] 63% | [13]; at 1.2 µM 58% | [13]; at 3.7 µM 67% | [13]; at 11.0 µM 68%

Cc1nc2c(ncn2CCO)c(=O)[nH]1
active: [9]; [17] 76% | [12]; [17] 91%
inactive: [1]; at 1.2 µM -3% | [1]; at 3.7 µM -8% | [1]; at 11.0 µM -7% | [1]; at 33.0 µM -12% | [1]; at 100.0 µM -14% | [2]; at 1.2 µM -36% | [2]; at 3.7 µM -22% | [2]; at 11.0 µM -38% | [2]; at 33.0 µM -42% | [2]; at 100.0 µM -41% | [3]; at 1.2 µM -11% | [3]; at 3.7 µM 10% | [3]; at 11.0 µM 5% | [3]; at 33.0 µM 3% | [3]; at 100.0 µM 1% | [4]; at 1.2 µM -29% | [4]; at 3.7 µM -34% | [4]; [16] 29% | [4]; at 11.0 µM -32% | [4]; at 33.0 µM -33% | [4]; [17] 39% | [4]; at 50.0 µM 7.95% | [4]; at 100.0 µM -24% | [5]; at 1.2 µM 15% | [5]; at 3.7 µM -2% | [5]; [16] 13% | [5]; at 11.0 µM -3% | [5]; at 33.0 µM -3% | [5]; [17] 47% | [5]; at 50.0 µM -20.6% | [5]; at 100.0 µM -13% | [14]; at 1.2 µM -3% | [14]; at 3.7 µM 6% | [14]; at 11.0 µM 11% | [14]; at 33.0 µM -5% | [14]; at 100.0 µM -2% | [6]; [16] 29% | [6]; at 50.0 µM 2.1% | [7]; at 1.2 µM 0% | [7]; at 3.7 µM -7% | [7]; at 11.0 µM -2% | [7]; at 33.0 µM -6% | [7]; at 100.0 µM -4% | [8]; [16] 8% | [8]; [17] 34% | [8]; at 50.0 µM 8.25% | [9]; at 1.2 µM -10% | [9]; at 3.7 µM -7% | [9]; [16] 21% | [9]; at 11.0 µM -17% | [9]; at 33.0 µM -13% | [9]; at 50.0 µM 0.5% | [9]; at 100.0 µM -28% | [10]; at 1.2 µM -15% | [10]; at 3.7 µM -30% | [10]; at 11.0 µM -31% | [10]; at 33.0 µM -37% | [10]; at 100.0 µM -38% | [11]; at 1.2 µM -16% | [11]; at 3.7 µM -11% | [11]; at 11.0 µM -14% | [11]; at 33.0 µM -18% | [11]; at 100.0 µM -5% | [15]; at 1.2 µM 2% | [15]; at 3.7 µM 8% | [15]; at 11.0 µM 9% | [15]; at 33.0 µM 5% | [15]; at 100.0 µM -2% | [12]; [16] 45% | [12]; at 50.0 µM -40.7% | [13]; at 1.2 µM -38% | [13]; at 3.7 µM -32% | [13]; at 11.0 µM -9% | [13]; at 33.0 µM -35% | [13]; at 100.0 µM -36%

CCN(CC)CC(O)c1cc(-c2ccc(Cl)cc2)nc2c(-c3ccccc3)cccc12 (stereo not given)
inactive: [1]; at 1.2 µM -1% | [1]; at 3.7 µM -1% | [2]; at 1.2 µM 0% | [2]; at 3.7 µM -2% | [3]; at 1.2 µM -1% | [3]; at 3.7 µM 7% | [4]; at 1.2 µM 1% | [4]; at 3.7 µM 6% | [4]; [16] 48% | [14]; at 1.2 µM -2% | [14]; at 3.7 µM 4% | [6]; [16] 41% | [8]; [16] 6% | [8]; at 50.0 µM 8.2% | [9]; at 1.2 µM 1% | [9]; at 3.7 µM -5% | [9]; [16] 22% | [9]; at 50.0 µM 46.3% | [11]; at 1.2 µM -2% | [11]; at 3.7 µM 2% | [15]; at 1.2 µM -1% | [15]; at 3.7 µM 3% | [12]; [16] 59% | [13]; at 1.2 µM -2% | [13]; at 3.7 µM -1%
active: [1]; at 11.0 µM 98% | [1]; at 33.0 µM 98% | [1]; at 100.0 µM 93% | [2]; at 11.0 µM 98% | [2]; at 33.0 µM 98% | [2]; at 100.0 µM 95% | [3]; at 11.0 µM 96% | [3]; at 33.0 µM 98% | [3]; at 100.0 µM 95% | [4]; at 11.0 µM 98% | [4]; at 33.0 µM 98% | [4]; [17] 94% | [4]; at 50.0 µM 94.7% | [4]; at 100.0 µM 93% | [14]; at 11.0 µM 99% | [14]; at 33.0 µM 98% | [14]; at 100.0 µM 95% | [6]; [17] 97% | [6]; at 50.0 µM 97.7% | [8]; [17] 91% | [9]; at 11.0 µM 98% | [9]; at 33.0 µM 97% | [9]; [17] 95% | [9]; at 100.0 µM 92% | [11]; at 11.0 µM 99% | [11]; at 33.0 µM 98% | [11]; at 100.0 µM 95% | [15]; at 11.0 µM 98% | [15]; at 33.0 µM 98% | [15]; at 100.0 µM 96% | [12]; [17] 96% | [12]; at 50.0 µM 99.2% | [13]; at 11.0 µM 98% | [13]; at 33.0 µM 98% | [13]; at 100.0 µM 95%
